sEH activator – soluble epoxide hydrolase (human) activation | P34913 | purified human sEH enzymatic activity, activator screen | activation, % at 2 µM | actives 0.04% (n = 91,000); in the data active means activation above about 37%
Target sequence (P34913 whole entry, looked up): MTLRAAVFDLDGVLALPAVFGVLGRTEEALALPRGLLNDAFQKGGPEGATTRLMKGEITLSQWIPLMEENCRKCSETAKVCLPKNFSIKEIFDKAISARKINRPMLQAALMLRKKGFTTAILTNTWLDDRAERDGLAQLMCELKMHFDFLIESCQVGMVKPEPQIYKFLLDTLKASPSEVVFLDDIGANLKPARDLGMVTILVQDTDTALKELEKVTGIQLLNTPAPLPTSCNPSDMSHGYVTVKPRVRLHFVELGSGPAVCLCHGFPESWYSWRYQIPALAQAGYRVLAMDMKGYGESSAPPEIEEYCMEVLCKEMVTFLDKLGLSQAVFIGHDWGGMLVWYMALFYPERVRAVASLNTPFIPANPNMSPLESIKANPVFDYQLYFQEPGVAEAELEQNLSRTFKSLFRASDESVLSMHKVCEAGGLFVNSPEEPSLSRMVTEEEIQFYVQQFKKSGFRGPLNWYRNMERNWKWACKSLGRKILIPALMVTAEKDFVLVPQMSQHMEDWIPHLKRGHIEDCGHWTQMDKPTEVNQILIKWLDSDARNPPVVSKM
NFkB transloc inh – blocks IL-1B driven NFkB nuclear translocation in HUVEC cells; HUVEC IL-1B NFkB p65 nuclear translocation imaging; actives 0.43% (n = 94,000); AID 796; inhibition, % at 2 µM;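 active means inhibition above about 30% together with a positive call from visual inspection of the well image, limit read from the data; inconclusive means inhibition above a set limit but visual check negative; inactive means inhibition not above a set limit, visual check negative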;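 further: nuclear over cytoplasmic p65 intensity ratio measured by imaging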
HUVEC tox IL1B – HUVEC cytotoxicity counter-screen, IL-1B stimulated | HUVEC cell count loss, Hoechst imaging | cell count reduction, % at 2 µM | actives 0.41% (n = 94,000) | AID 845;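 active means cell count reduction more than 3 SD above the screen-wide mean, cut at about 70% in these data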
IL1B NFkB pot – enhances IL-1B driven NFkB nuclear translocation; HUVEC IL-1B NFkB p65 nuclear translocation imaging; activation, % at 2 µM; actives 0.3% (n = 94,000); AID 819;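 active means activation above 40%, about the mean plus 3 SD, also judged a hit on visual image review; inconclusive means activation above 40% but not a hit on visual review; inactive means activation not above 40% and no visual hit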;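 further: percent activation is computed from the nuclear over cytoplasmic p65 intensity ratio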
sEH inh – blocks human soluble epoxide hydrolase activity. P34913. recombinant human sEH enzymatic activity assay. inhibition, % at 2 µM. actives 0.34% (n = 91,000); in the data active means inhibition above about 80%
Each line names hits and unclear results; the compound was inactive in the other large screens. Most compounds without a hit are left out; they make up all but 1.2% or so of the library.

CCn1c(SCC(=O)Nc2cc3oc4ccccc4c3cc2OC)nnc1-c1cccs1	IL1B NFkB pot 41
CCN(CC)CCCn1c(=S)[nH]c2cc(Cl)ccc2c1=O	HUVEC tox IL1B 78.5
CCOCC(=O)Nc1nnc(COC)s1	none
CCOC(=O)c1c(NC(=O)CSc2nnc(-c3ccncc3)n2Cc2ccco2)sc(C(C)=O)c1C	NFkB transloc inh 38
COc1ccccc1CNC(=O)c1ccc(OCc2c(C)noc2C)c(OC)c1	none
CC(C)C(=O)c1cc2c(cc1NC(=O)c1ccccc1)OCCO2	none
CCOC(=O)Nc1nnc(CCc2ccccc2)s1	NFkB transloc inh 100.7
CCCCCc1nnc(NC(=O)OCCC)s1	none
C=CCn1c(SCC(=O)NC2CCCCC2)nnc1C(C)NC(=O)c1cccs1 (stereo not drawn)	none
O=C1[C@H]2[C@@H](C(=O)N1c1cccc3ccccc13)C1(C(=O)c3ccccc3C1=O)N1CCC[C@@H]21	none (no result: NFkB transloc inh, HUVEC tox IL1B, IL1B NFkB pot)
O=C(N[C@@H](Cc1ccccc1)C(=O)NC1CCCCCC1)c1ccco1	IL1B NFkB pot inconclusive, sEH inh 80
CCOC(=O)c1cccc(Nc2nc(C)cc(C)n2)c1	HUVEC tox IL1B 83
COc1cc2c(cc1NC(=O)CSc1nnc(Cc3cccs3)n1C)oc1ccccc12	none
CCSc1nc(C(F)(F)F)cc(=O)n1-c1ccccc1	none
COc1ccc(NC(=O)[C@H](CCS(C)(=O)=O)N2Cc3ccccc3C2=O)c(OC)c1	none (no result: sEH activator, sEH inh)
CC(C)CN(CC(C)C)C(=O)CC(=O)NC(=O)c1ccc(Cl)cc1	none (no result: NFkB transloc inh, HUVEC tox IL1B, IL1B NFkB pot)
Cc1cc2nc(C)n(CCCNC(=O)Nc3ccc(F)cc3)c2cc1C	none
CCN(CCNC(=O)C1CCN(Cc2nc(-c3cccc(Cl)c3)oc2C)CC1)c1ccccc1	sEH inh 90
CS(=O)(=O)N(Cc1ccc(C(=O)NCCSCc2ccco2)cc1)c1ccccc1	sEH inh 81
O=C(CSc1nnc(Cn2nnc(-c3ccccc3)n2)n1-c1ccccc1)Nc1ccc(F)cc1	NFkB transloc inh 99, HUVEC tox IL1B 90
CCCCC(CC)CNC(=O)C1CCCN(S(=O)(=O)c2cnc[nH]2)C1 (stereo not drawn)	sEH inh 83.3
CC(C)C(=O)c1cc2c(cc1NC(=O)c1cccs1)OCCO2	NFkB transloc inh 32.2
CCOc1ccc(N(CC(=O)Nc2cccc(OC)c2)S(=O)(=O)c2c(C)noc2C)cc1	NFkB transloc inh 50
COc1ccc(NC(=O)/C(Cl)=C(/Cl)S(=O)(=O)Cc2ccccc2)cn1	IL1B NFkB pot 68
CCCCNC(=O)C1CC(=O)N(c2ccc(OC)cc2)C1c1ccc(OC)cc1 (stereo not drawn)	none
Cc1c(C(=O)NCCC2=CCCCC2)oc2ccc(S(=O)(=O)N3CCOCC3)cc12	none (no result: sEH activator, sEH inh)
CCC(=O)NC(O)C(=O)c1ccc(C)cc1 (stereo not drawn)	NFkB transloc inh 32.2
Cc1cc(C)nc(NC(=O)C(C)C)n1	none
COC(=O)C1=C(C)N(CCc2ccccc2)C(=O)C1	NFkB transloc inh 87.6, HUVEC tox IL1B 92.6
CCOC(=O)N1CCN(CCC(=O)Nc2ccc(OC(F)(F)F)cc2)CC1	none
Cc1[nH][nH]c(=O)c1C(c1ccc(-c2ccc(Cl)c(Cl)c2)o1)c1c(C)[nH][nH]c1=O	IL1B NFkB pot 41.5
C(=C\c1ccccc1)/CN1CCN(c2ncnc3c2oc2ccccc23)CC1	IL1B NFkB pot 40
CN(c1ccc(C(=O)Nc2ccccc2C(=O)N2CCCC2)cc1)S(C)(=O)=O	HUVEC tox IL1B 82
CN(C)S(=O)(=O)c1ccc2c(c1)c(=O)c(C(=O)N1CCOCC1)cn2C	NFkB transloc inh 65.6
N#Cc1c(-c2ccccc2)ccnc1Oc1ccccc1	none
O=C(NCc1ccco1)C(c1cccs1)N(C(=O)C1COc2ccccc2O1)c1cccc(O)c1 (stereo not drawn)	none
C/C(=N\O)c1ccc(N2C(=O)C3CC=C(Cl)CC3C2=O)cc1 (stereo not drawn)	HUVEC tox IL1B 92
COc1cccc(C(=O)N/N=C2/SCC(=O)N2CCc2ccc(OC)c(OC)c2)c1	none
COC(=O)c1sc2cnccc2c1N	HUVEC tox IL1B 78.3
Cc1c(Cc2ccccc2)sc(NC(=O)Cc2ccccc2)c1C(N)=O	none
Cc1c(Cc2ccccc2)sc(N)c1C(N)=O	NFkB transloc inh 98.4, HUVEC tox IL1B 86.8
Cn1c(NCc2cccs2)nc2ccccc21	none
CCCNS(=O)(=O)c1cccc(C(=O)NC2CCCc3ccccc32)c1 (stereo not drawn)	none
